Test results published in PubChem BioAssay (NCATS).
Inconclusive results are not listed. Activity calls are given as the source filed them. Unless noted, calls come from the whole dose curve; as a rule, active = well fitted curve in the direction sought with a large enough effect; inconclusive = small, poorly fitted or top-dose-only effect, or another doubt; inactive = no such curve, though single readings can be large; an effect the other way counts as inactive or inconclusive.

Key:
[1] = molecular target: Cytochrome P450 1A2 (Homo sapiens) (UniProt P05177); assay: p450-cyp1a2 (AID 410; calls by dose curve; note: potency is the fitted concentration of half-maximal effect;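 for activity change, negative = inhibition: -100% = full effect of reference inhibitor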)
Outline: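 Inhibition was calculated relative to 57 uM furafylline (full inhibition). The reaction used human CYP1A2 at 20nM with Luciferin-ME at its Km, 100uM, driven by an NADPH-regenerating system for 60 min at room temperature.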

[2] = molecular target: Glucocorticoid receptor (Homo sapiens) (UniProt P04150); assay: GR-GFP Redistribution (AID 450;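 active = compounds whose dose series gives a full or clear partial fitted curve of increased nuclear translocation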; note: potency is the fitted concentration of half-maximal effect); settings: U2OS GR-GFP nuclear translocation, laser cytometry, 2 h
[3] = molecular target: Glucocorticoid receptor (Homo sapiens) (UniProt P04150); assay: GR-EFC Redistribution (AID 451; calls by dose curve; note: potency is the fitted concentration of half-maximal effect); settings: CHO-K1 GR-EFC translocation, beta-gal luminescence, 2 h
Outline: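 Translocation of GR-ED fusion to nuclear EA restores b-gal, read by luminescence after 1 h room-temperature detection. Engineered CHO-K1 biosensor cells, 1,000/well, exposed 2 h at 37 C to titrations up to 46 uM final.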

[4] = molecular target: Mitogen-activated protein kinase 10 (Mus musculus) (UniProt Q61831); assay: JNK3 AlphaScreen Assay (AID 530; active = well fitted curve in either direction with a large enough effect, not every such curve was filed as active;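 note: kinase came from lysate of stimulated human HepG2 cells; signal reports phosphorylation of biotinylated GST-cJun 1-79 at Ser73 with 10 µM ATP; % is set by controls: 0 for no effect and ±100 for the full control effect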)
Outline: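 Room-temperature AlphaScreen kinase assay; pre-activated HepG2 lysate as JNK3 source, biotin-GST-cJun(1-79) substrate, 10 uM ATP, compound 15 min preincubation.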

[5] = molecular target: Cytochrome P450 2D6 (Homo sapiens) (UniProt P10635); assay: qHTS Assay for Inhibitors and Substrates of Cytochrome P450 2D6 (AID 891); note: potency is the fitted concentration of half-maximal effect; nearly all actives have a fitted effect of over 60% in size
Outline: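 Human CYP2D6 (5 nM) with 30 uM Luciferin-ME EGE (at Km) in 100 mM KPO4, compound preincubated 10 min, then NADPH regeneration system for 60 min at room temperature. Luciferin read by luminescence; normalized to 1.43 uM quinidine.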

[6] = molecular target: DNA dC->dU-editing enzyme APOBEC-3G (Homo sapiens) (UniProt Q9HC16); assay: qHTS for inhibitors of Vif-A3G interactions: Validation (AID 588379); note: 0% is about no effect
Outline: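 HeLa cells stably expressing Vif and A3G-eYFP, 700 cells/well, incubated overnight at 37 deg C, then exposed to compound overnight at 37 deg C. Inhibition of Vif-mediated degradation read as increased yellow fluorescence (Ex 488/Em 500-530) by laser-scanning cytometry.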

[7] = tested on: Zika virus NS2B-NS3 protease; assay: Primary screen GU AMC qHTS for Zika virus inhibitors (AID 1347154);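 note: 0% = no-inhibitor control and -100% = no-enzyme control; nearly all actives have a fitted effect of over 70% in size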
Outline: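 Fluorogenic AMC-substrate cleavage by noncovalent NS2B-NS3 protease complex (25 nM, pH 8.0 Tris buffer with Tween 20) followed for 15 minutes at room temperature (~20% conversion). Percent inhibition from ex340/em450 signal change, fitted by 4-parameter Hill equation.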

[8] = Primary qHTS for small molecule stabilizers of the endoplasmic reticulum resident proteome: Secreted ER Calcium Modulated Protein (SERCaMP) assay (AID 1508630); note: % is set by controls: 0 for no effect and ±100 for the full control effect
Outline: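 GLuc-SERCaMP-expressing SH-SY5Y cells, pretreated 16 h with compound, are challenged with thapsigargin to empty ER calcium stores; after 4 h, coelenterazine is added directly to the medium and luminescence is imaged.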

[9] = molecular target: Glutathione peroxidase 1 (Homo sapiens) (UniProt P07203); assay: Primary qHTS Assay for Inhibitors of Recombinant Selenoprotein Glutathione Peroxidase 1 (GPX1) (AID 1845191); note: nearly all actives have a fitted effect of over 65% in size
Outline: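 10 nM GPX1 + cpd, 30 min RT; start w/ 1 mM GSH, 0.5 mM cumene hydroperoxide, 0.5 mM NADPH, 100 nM GR, 0.01% BSA; buffer 50 mM Tris-HCl pH 7.5, 2 mM EDTA, 150 mM NaCl; Fl 340/450, 0 & 15 min.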

[10] = molecular target: 3',5'-cyclic-AMP phosphodiesterase 4B (Homo sapiens) (UniProt Q07343); assay: qHTS Assay for Inhibitors of PDE-IV (AID 607; active = well fitted activation curve with a large enough effect in the main read-out, with a control signal flat, not every such curve was filed as active; note: % of control where 0% means no effect)
Outline: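 The readout is membrane depolarisation from a cAMP-sensing CNG channel, detected with a potential dye at ex 535/em 590. Cells were HEK293-derived (endogenous PDE-IV) at 1000 cells/well, titrated up to 22.9 uM final.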

[11] = qHTS Assay for Lipid Storage Modulators (AID 1519; calls by dose curve; for activity change, negative = inhibition: % is set by controls: 0 for no effect and ±100 for the full control effect); settings: Drosophila S3 cells, BODIPY lipid droplet/cell ratio, laser cytometry, cells loaded with oleic acid; for activity change, negative = inhibition: at 57.5 µM (top of the series)
Outline: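 Cells seeded at 5,000 per well were treated with compounds over a concentration series and loaded with oleic acid (400 uM, as added). Lipid droplet fluorescence (488 nm excitation, 500-530 nm channel) was read by laser-scanning cytometry and normalized to 20 uM Triacsin C.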

[12] = molecular target: Ubiquitin carboxyl-terminal hydrolase 1 (Homo sapiens) (UniProt O94782); assay: Inhibitors of USP1/UAF1: Pilot qHTS (AID 504865);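 note: rhodamine fluorescence freed from ubiquitin-rhodamine substrate followed over time; top concentration of the series differs between compounds; % is set by controls: 0 for no effect and ±100 for the full control effect; nearly all actives have a fitted effect of over 35% in size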
Outline: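 Kinetic fluorescence assay: 1nM USP1/UAF1, 15 min compound preincubation, then 150nM Ub-Rho; 480/540 nm.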

[13] = molecular target: Rap guanine nucleotide exchange factor 3 (Homo sapiens) (UniProt O95398); assay: Confirmatory qHTS for antagonist of cAMP-regulated guanine nucleotide exchange factor 3 (EPAC1) (AID 1645880);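 note: plate controls were DMSO only for no effect and full effect of the ATA control for full effect; nearly all actives have a fitted effect of over 55% in size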
Outline: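 Nucleotide exchange uses 100 nM EPAC1, 250 nM RAP1B-BODIPY-GDP and 50 uM GDP, with compounds in a concentration-titration series. After 5 min at room temperature, fluorescence (480 nm ex/540 nm em) is read every 5 min for 30 min. Data are normalized to control ATA and DMSO.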

[14] = molecular target: Rap guanine nucleotide exchange factor 3 (Homo sapiens) (UniProt O95398); assay: Confirmatory qHTS for agonist of cAMP-regulated guanine nucleotide exchange factor 3 (EPAC1) (AID 1645881);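 note: EPAC1 catalysed release of BODIPY-GDP from Rap1B seen as fluorescence loss; 100% = effect of cAMP agonist control; nearly all actives have a fitted effect of over 75% in size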
[15] = molecular target: Rap guanine nucleotide exchange factor 4 (Homo sapiens) (UniProt Q8WZA2); assay: Confirmatory qHTS for agonist of cAMP-regulated guanine nucleotide exchange factor 4 (EPAC2) (AID 1645884);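 note: nucleotide exchange releases bodipy-GDP from Rap1 and this lowers its fluorescence; % is set by controls: 0 for no effect and ±100 for the full control effect; nearly all actives have a fitted effect of over 65% in size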
[16] = measured here: cell count channel max response
[17] = measured here: lipid channel max response

Sequence of DNA dC->dU-editing enzyme APOBEC-3G (Homo sapiens) (Q9HC16 whole entry, looked up): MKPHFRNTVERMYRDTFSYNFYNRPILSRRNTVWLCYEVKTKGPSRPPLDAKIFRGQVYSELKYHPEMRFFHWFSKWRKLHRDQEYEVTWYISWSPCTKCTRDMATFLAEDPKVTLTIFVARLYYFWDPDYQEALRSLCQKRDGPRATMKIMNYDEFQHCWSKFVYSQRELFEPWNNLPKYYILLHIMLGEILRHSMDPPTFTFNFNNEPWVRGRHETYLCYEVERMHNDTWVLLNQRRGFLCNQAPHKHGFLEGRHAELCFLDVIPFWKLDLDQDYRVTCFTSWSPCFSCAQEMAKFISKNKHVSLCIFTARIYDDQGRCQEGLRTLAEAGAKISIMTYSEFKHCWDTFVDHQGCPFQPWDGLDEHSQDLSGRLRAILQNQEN
Sequence of Glucocorticoid receptor (Homo sapiens) (P04150 whole entry, looked up, the tested form may be a part): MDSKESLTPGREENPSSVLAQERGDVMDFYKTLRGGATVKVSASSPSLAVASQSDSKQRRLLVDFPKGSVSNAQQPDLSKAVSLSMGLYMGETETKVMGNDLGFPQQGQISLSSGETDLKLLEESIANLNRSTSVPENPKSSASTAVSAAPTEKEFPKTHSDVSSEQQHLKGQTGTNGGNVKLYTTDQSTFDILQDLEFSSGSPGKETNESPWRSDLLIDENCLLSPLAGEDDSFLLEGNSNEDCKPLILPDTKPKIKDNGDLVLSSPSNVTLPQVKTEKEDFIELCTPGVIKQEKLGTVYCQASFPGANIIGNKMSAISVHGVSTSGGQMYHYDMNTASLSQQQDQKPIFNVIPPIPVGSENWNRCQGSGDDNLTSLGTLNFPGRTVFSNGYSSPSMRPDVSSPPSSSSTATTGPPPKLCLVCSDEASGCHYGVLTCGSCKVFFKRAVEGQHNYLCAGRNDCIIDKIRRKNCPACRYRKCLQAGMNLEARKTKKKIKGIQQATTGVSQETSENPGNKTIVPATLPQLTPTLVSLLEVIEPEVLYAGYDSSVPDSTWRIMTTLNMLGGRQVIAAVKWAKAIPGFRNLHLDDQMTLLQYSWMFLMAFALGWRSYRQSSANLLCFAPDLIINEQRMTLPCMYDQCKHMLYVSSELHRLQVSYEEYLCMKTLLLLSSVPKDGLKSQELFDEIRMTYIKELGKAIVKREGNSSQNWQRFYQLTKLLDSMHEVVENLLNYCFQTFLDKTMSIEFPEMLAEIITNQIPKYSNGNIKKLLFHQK
Sequence of Rap guanine nucleotide exchange factor 3 (Homo sapiens) (O95398 whole entry, looked up): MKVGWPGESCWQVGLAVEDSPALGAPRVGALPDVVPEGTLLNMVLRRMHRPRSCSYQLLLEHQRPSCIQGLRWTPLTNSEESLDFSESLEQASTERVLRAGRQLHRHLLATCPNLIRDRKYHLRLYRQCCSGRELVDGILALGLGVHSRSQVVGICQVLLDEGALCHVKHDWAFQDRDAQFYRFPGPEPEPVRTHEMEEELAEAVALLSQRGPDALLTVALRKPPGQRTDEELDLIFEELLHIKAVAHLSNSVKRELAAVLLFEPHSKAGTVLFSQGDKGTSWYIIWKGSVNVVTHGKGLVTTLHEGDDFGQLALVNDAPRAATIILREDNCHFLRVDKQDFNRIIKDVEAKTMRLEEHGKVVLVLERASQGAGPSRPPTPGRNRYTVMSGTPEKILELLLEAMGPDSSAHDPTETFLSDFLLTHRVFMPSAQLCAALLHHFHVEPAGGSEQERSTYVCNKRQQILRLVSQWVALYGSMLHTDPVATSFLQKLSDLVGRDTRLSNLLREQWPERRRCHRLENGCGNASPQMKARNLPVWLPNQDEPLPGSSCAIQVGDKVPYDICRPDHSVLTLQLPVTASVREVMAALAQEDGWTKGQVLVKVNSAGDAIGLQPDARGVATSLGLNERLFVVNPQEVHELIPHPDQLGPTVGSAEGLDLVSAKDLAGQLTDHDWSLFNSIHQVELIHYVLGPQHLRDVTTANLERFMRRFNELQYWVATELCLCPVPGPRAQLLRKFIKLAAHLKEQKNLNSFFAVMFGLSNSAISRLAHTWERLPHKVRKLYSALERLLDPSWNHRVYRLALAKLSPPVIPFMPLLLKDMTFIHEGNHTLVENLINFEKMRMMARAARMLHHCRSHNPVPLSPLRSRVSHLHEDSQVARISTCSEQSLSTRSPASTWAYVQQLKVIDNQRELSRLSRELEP
Sequence of 3',5'-cyclic-AMP phosphodiesterase 4B (Homo sapiens) (Q07343 whole entry, looked up): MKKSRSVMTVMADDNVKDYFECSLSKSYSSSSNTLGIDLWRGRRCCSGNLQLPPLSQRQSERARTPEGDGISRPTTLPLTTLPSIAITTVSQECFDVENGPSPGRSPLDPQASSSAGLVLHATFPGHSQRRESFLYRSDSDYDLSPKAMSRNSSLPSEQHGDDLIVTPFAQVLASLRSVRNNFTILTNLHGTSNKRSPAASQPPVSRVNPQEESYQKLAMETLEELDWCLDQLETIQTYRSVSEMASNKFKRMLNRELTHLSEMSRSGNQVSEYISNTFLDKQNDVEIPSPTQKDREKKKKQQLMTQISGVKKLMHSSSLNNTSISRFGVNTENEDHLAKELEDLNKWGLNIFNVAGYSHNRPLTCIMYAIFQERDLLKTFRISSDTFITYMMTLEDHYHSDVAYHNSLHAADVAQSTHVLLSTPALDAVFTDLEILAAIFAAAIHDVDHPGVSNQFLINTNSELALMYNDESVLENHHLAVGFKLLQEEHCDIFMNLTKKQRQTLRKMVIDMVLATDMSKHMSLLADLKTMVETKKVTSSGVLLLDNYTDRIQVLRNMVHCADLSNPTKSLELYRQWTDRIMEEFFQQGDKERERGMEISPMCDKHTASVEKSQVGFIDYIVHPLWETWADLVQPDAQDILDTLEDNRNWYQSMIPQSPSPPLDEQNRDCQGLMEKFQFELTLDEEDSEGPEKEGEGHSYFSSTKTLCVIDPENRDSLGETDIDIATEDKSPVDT
Sequence of Cytochrome P450 1A2 (Homo sapiens) (P05177 whole entry, looked up): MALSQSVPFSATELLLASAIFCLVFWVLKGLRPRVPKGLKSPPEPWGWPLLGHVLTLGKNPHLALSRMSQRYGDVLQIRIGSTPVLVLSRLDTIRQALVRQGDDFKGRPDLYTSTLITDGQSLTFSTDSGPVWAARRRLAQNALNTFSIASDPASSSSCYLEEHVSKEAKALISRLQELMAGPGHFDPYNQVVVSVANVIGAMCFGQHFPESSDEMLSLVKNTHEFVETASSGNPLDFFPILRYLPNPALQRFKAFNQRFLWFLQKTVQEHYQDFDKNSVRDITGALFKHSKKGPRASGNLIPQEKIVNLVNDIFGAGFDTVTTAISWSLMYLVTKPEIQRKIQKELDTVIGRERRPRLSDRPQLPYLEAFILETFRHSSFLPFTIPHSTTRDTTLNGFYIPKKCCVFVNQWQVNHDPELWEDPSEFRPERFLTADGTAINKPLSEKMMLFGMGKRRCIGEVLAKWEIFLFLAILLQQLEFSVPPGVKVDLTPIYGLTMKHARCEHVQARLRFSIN
Sequence of Ubiquitin carboxyl-terminal hydrolase 1 (Homo sapiens) (O94782 whole entry, looked up): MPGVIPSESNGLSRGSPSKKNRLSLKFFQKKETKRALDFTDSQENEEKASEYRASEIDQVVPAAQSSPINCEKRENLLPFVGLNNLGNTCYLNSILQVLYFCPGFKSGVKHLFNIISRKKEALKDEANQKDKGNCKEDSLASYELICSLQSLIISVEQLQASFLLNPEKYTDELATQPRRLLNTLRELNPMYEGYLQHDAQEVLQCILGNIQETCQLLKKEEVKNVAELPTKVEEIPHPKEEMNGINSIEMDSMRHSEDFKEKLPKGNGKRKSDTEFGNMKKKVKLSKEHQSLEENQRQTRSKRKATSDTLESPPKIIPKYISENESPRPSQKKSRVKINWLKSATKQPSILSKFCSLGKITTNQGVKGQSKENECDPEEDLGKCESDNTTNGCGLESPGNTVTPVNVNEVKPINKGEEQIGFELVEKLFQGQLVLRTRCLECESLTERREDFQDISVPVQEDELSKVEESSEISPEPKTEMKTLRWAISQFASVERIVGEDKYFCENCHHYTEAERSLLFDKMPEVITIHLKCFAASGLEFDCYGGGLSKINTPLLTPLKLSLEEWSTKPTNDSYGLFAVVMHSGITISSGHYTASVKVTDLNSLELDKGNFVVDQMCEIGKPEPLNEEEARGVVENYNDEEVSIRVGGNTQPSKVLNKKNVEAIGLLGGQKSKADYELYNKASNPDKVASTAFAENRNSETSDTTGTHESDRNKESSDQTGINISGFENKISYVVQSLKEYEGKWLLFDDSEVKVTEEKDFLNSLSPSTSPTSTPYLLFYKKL
Sequence of Cytochrome P450 2D6 (Homo sapiens) (P10635 whole entry, looked up): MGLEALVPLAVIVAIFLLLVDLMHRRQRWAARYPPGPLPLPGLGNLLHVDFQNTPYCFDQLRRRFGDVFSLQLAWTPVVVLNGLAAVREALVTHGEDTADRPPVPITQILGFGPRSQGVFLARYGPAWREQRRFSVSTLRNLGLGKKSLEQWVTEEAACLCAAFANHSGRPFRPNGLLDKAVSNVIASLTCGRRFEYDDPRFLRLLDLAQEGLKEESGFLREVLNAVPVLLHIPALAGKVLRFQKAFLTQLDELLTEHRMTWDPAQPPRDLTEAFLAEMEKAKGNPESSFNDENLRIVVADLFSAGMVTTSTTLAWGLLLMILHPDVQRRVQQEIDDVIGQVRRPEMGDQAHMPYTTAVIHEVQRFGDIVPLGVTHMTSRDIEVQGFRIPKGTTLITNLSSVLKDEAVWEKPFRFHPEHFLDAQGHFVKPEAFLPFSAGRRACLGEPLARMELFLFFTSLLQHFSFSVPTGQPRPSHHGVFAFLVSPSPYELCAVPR
Sequence of Glutathione peroxidase 1 (Homo sapiens) (P07203 whole entry, looked up): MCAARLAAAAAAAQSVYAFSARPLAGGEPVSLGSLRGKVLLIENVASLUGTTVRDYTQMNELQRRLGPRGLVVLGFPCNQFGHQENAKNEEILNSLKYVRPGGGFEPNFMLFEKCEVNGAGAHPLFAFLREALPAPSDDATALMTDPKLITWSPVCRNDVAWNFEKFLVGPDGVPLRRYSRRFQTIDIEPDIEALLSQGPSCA

CN(C(=O)Cc1ccccc1)[C@H](CN1CCCC1)c1ccccc1
inactive: Potency [1] | Potency [2] > 46 µM | Potency [3] > 46 µM | outcome [4] | Potency [6] | Potency [7] | Potency [8] | Potency [9]
active: Potency [5] 3.16 µM

N[C@@H](CCCCP(=O)(O)O)C(=O)O
-29%: max response [11, 17]
-29.3%: max response [11, 16]
inactive: Potency [2] > 46 µM | Potency [3] > 46 µM | outcome [4] | Potency [10] | activity change, negative = inhibition [11] 0.372% | Potency [12] | Potency [6] | Potency [7] | Potency [8]

CCCn1c(C)c(C(=O)c2cccc3ccccc23)c2ccccc21
active: Potency [1] 2 µM
inactive: Potency [2] > 46 µM | Potency [3] > 46 µM | outcome [4] | Potency [7] | Potency [8] | Potency [13] | outcome [14] | outcome [15]

O=C(O)/C=C\CO
-9.77%: max response [11, 17]
-10.2%: max response [11, 16]
inactive: Potency [3] > 46 µM | outcome [4] | Potency [10] | activity change, negative = inhibition [11] 3.52% | Potency [12] | Potency [6] | Potency [7] | Potency [8]
